# Reference: PubChem BioAssay (NCI)
# About 83,000 compounds went through this panel and 20% of them were active in at least one assay; those are over-represented in the sample as a whole.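 Percent growth is the endpoint: 0 to 100 indicates growth inhibition (40 means 60% inhibition), 0 means no net growth, and negative values indicate cell death.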 Unmarked numbers belong to inactive results. The source made the active and inactive calls. Rule for the calls: active = growth percent below 10; inactive = the rest.
# Assays:
# Assay in all cases: NCI-60 one-dose screen, 48 h (100 = growth as untreated, 0 = no growth, -100 = all killed)
# Conditions in all cases: 10 µM unless noted
# [1] = system: SR leukemia
# [2] = system: RPMI-8226 leukemia
# [3] = system: OVCAR-8 ovarian
# [4] = system: OVCAR-5 ovarian
# [5] = system: OVCAR-4 ovarian
# [6] = system: SK-OV-3 ovarian
# [7] = system: IGROV1 ovarian
# [8] = system: OVCAR-3 ovarian
# [9] = system: HS 578T breast
# [10] = system: NCI/ADR-RES ovarian
Structure (SMILES),growth [1],growth [2],growth [3],growth [4] [%],growth [5],growth [6],growth [7],growth [8],growth [9],growth [10]
Cc1nc2ccccc2c(=O)n1-c1cccc(OCc2cn(-c3cccc(O)c3)nn2)c1,86.3%,71.5%,88.6%,111,89.6%,103%,99.2%,91.5%,87.4%,98%
CCCCCCC(C(=O)OCC)(C(=O)OCC)C1CCCCCC1,101%,113%,107%,102,101%,95.7%,102%,117%,105%,106%
COc1ccc2cn3c4ccc(O)cc4[nH]c(=O)c3c2c1,16.1%,13.2%,12.7%,21,-2.67% (active),-1.15% (active),17.6%,-7.15% (active),-22.4% (active),-39% (active)
CCCCCCCCc1ccc(OCCOCC[N+](C)(C)CC)cc1 (tested in a mixture with another compound),37.7%,8.79% (active),48.4%,76,20.7%,78.5%,33.8%,20.6%,37.7%,107%
COCC(=O)NNc1[nH]c(-c2ccc(OC)cc2)cc1C#N,102%,101%,113%,98.6,127%,112%,22.4%,129%,104%,106%
c1cc(C2CCCCC2)ccc1OCCCCCCN1CCNCC1,-4.39% (active),-31% (active),48%,41.3,41.6%,83.8%,8.79% (active),40.5%,51.9%,54.1%
c1ccc(-c2cn3ccnc3c(-c3ccc4ncn(C5CCCCC5)c4c3)n2)cc1,40.2%,14.3%,36.1%,92.1,65.5%,92.5%,88%,58.2%,76.2%,49.5%
CCCCCCCCCCC1OC(C)CC(C)O1 (stereo not given),71.6%,99.6%,99.5%,99.2,111%,103%,109%,98.3%,101%,105%
COc1cc(-c2nn(-c3ccc(NC(=O)Nc4cc(C(F)(F)F)cc(C(F)(F)F)c4)cc3)cc2-c2ccncc2)ccc1Cl,-0.776% (active),-2.24% (active),9.59% (active),18.8,-12.2% (active),-3.31% (active),8.43% (active),-20.9% (active),-34% (active),3.86% (active)
COc1ccccc1Nc1nnc(COc2ccc(CNC(=O)CCCC/C=C/C(C)C)cc2OC)o1,76.1%,70.7%,101%,89.7,101%,107%,97.8%,89.6%,98%,89.8%
O=C1C(=O)c2ccccc2C(O)=C1CCCc1ccc(C2CCCC2)cc1,-49.3% (active),7.4% (active),31.7%,24.9,23.4%,55%,50.8%,39.3%,31.7%,37.6%
CCOC(=O)c1cc(-c2ccc(OC)cc2)[nH]c1NNC(=O)CCOC,87.7%,98.2%,106%,100,113%,105%,2.76% (active),82.5%,104%,125%
CCOC(=O)CCCCCCCCC(=O)OCC,106%,108%,106%,112,111%,106%,105%,106%,110%,101%
CC[N+](C)(C)N,93.8%,101%,98.3%,111,102%,109%,111%,114%,108%,109%
Cc1cc2c(-c3nc4ccccc4[nH]3)c(O)c(O)cc2c(O)c1-c1c(C)cc2c(-c3nc4ccccc4[nH]3)c(O)c(O)cc2c1O,6% (active),9.72% (active),-6.85% (active),26.2,6.83% (active),-35.6% (active),12.7%,20.6%,4.85% (active),-12.6% (active)
CCOC(=O)c1ccc2n1CCCc1cnc(NC(C)=O)nc1-2,101%,99.1%,103%,94.1,104%,106%,107%,107%,99.6%,108%
COc1ccc2c(c1)cn1c3ccc(O)cc3[nH]c(=O)c21,3.4% (active),-20.2% (active),15%,18.7,28.6%,11.3%,13.2%,-21.9% (active),-22.9% (active),1.78% (active)
CCC1(CC)C(OC)NC(Br)=C(C#N)C1(C#N)C(N)=O (stereo not given),57.5%,132%,106%,249,110%,114%,-8.89% (active),119%,96.5%,124%
COc1cc2c(/C=C3\C(=O)Nc4ccc(Br)cc43)c(Cl)n(C)c2cc1C,0.77% (active),0.149% (active),17.8%,13.4,45.6%,24.7%,-10.2% (active),-23.5% (active),40.2%,-17.7% (active)
NNC(=S)N1N=C(c2cc3ccccc3o2)CC1c1c[nH]c2ccccc12 (stereo not given),27.2%,28%,38.8%,80.4,28.6%,86.2%,35.3%,20%,63.8%,30.7%
O=C(/C=C/c1c[nH]c2ccccc12)c1cc2ccccc2o1,41.1%,60.1%,99.3%,101,101%,103%,88.2%,93.3%,100%,99.9%
COc1ccc(-c2nc(SCC(C)C)nc(Nc3ccc(C(=O)O)cc3)c2C#N)cc1,82.5%,60.8%,97.1%,104,87.1%,113%,109%,86.6%,99.1%,94.6%
CCCCCCCCCCC(C[N+](C)(C)C/C=C/c1ccccc1)C(O)c1ccccc1 (stereo not given),-46.2% (active),-50.8% (active),20.5%,42.6,8.79% (active),53.1%,-70.9% (active),-50.7% (active),49%,97.6%
COC(=O)CC(=O)C(=O)OC,93.1%,101%,105%,108,108%,106%,108%,106%,105%,106%
O=C(CCl)c1ccc2c(c1)CCCC2,7.36% (active),84.6%,95.6%,107,107%,110%,89.2%,114%,94.7%,108%
CC(=O)C(CO)C(=O)Nc1ccccc1 (stereo not given),94.8%,103%,109%,102,98%,93.8%,105%,110%,118%,103%
NC(=O)c1c(Nc2ccccc2)nn2cc(-c3nc4ccccc4s3)c(N)nc12,82.8%,96.4%,102%,104,97.1%,94.8%,93.3%,107%,93.3%,98.9%
CC(=O)Nc1nc(C)c(C(=O)N/N=C/c2cccs2)s1,81.4%,61.9%,112%,99,112%,87.7%,-4.95% (active),121%,85.5%,99.2%
